# From the supplement of paper PMC8728848
# Shown is part of a subset that was picked to be rich in the strongest signals.
# B1: GNL (Galanthus nivalis) (protein)
# chain: MGHHHHHHHHYGTLENGHWLMVGMSIFSKDRTVELRMQDDGKLAIYYNDHCAWQSTAQQVNNAKGAVMQGDGNFCIYDKNGKATWHTNTAAPSGDSHTFVSVQDDGNLVLYKNNGATPIWSSKSNK
# Experiments:
# [1] = target: Neu5Ac(a2-8)Neu5Ac(a2-3)Gal(b1-3)GalNAc(b1-4)[Neu5Ac(a2-3)]Gal(b1-4)Glc; experiment: glycan array binding signal (z-score within array); higher = stronger binding; conditions: glycan notation: IUPAC condensed, linker removed
# In short: (§1)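 Columns mapping to the same glycan were averaged after glycan names were converted to IUPAC-condensed notation. The data come from 3228 arrays in the Consortium for Functional Glycomics database, limited to those with an available protein sequence. Binding is reported as a within-array Z-score averaged across arrays of one protein sequence and across linkers.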
# [2] = target: Neu5Gc(a2-8)Neu5Gc(a2-6)Gal(b1-4)GlcNAc; experiment: as above; conditions: glycan notation: IUPAC condensed, linker removed
# In short: as §1
binder,measurement,setting,value
B1,glycan array binding signal (z-score),[1],-0.285
same,glycan array binding signal (z-score),[2],-0.194
